Among the data in PubChem BioAssay AID652176 (Sanford-Burnham Center for Chemical Genomics, 2013) are inhibition values, retold here.

About 25 (1%) of roughly 2,400 compounds were called active.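 How the source made its calls: active means replicate-average signal at least 3 plate SD below neutral wells, shown as high inhibition, flagging enzyme-inhibiting false positives; inactive means the rest.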 Not all results are given here.

For this assay, the system named is Beta-galactosidase (Escherichia coli), counter-screen for EBI2 antagonists. Put plainly: inhibitors of purified bacterial beta-gal – biochemical, luminescence, single concentration, counter-screen for EBI2 antagonist project, confirmation (AID 652176).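 Further: 0% = DMSO wells with enzyme and 100% = wells lacking enzyme; higher means stronger loss of beta-gal luminescence.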 The following applies: luminescent Galacton Star, 15 min, at 5 µM, active compounds read high.
For orientation: inhibition means the relative decrease from the control value, in per cent. For the compound `COc1cccc(NC(=O)Cn2c3ccccc3c3nc4n(c(=O)c32)CCS4)c1`, the inhibition is -5.55% (inactive). For `O=C(c1cc2cc(F)ccc2[nH]1)N1CCN(c2ccc(F)cc2)CC1`, the inhibition is 1.06% (inactive). Regarding `CC(C)Cn1c(N2CCN(C(=O)/C=C/c3ccccc3)CC2)nc2ccccc21`, the inhibition is -6.12% (inactive). As to `COc1ccc(CNC(=O)CN(c2ccc(OC)c(Cl)c2)S(=O)(=O)c2ccc(C)cc2)cc1`, the inhibition was -10.2% (inactive). Regarding `CC1CCc2sc3nc(N4CCN(CCO)CC4)n4ncnc4c3c2C1` (stereo not given), the inhibition is -1.4% (inactive). With `CCC(c1nnc(SCC(=O)NNC(=O)c2ccccc2)n1Cc1ccccc1)N(C)C` (stereo not given), the inhibition is -17.6% (inactive). In the case of `COc1cc(/C=C(\C#N)C(=O)Nc2ccc3ccccc3c2)c([N+](=O)[O-])cc1OC`, the inhibition is -8.92% (inactive). For the compound `CCOC(=O)N1CCN(C(=O)COc2ccc(Cl)cc2C)CC1`, the inhibition is 11% (inactive). Turning to `CN(Cc1ccc(F)cc1)C(=O)COc1ccc2ccccc2c1`, the inhibition was 3.08% (inactive). On to `CCCC1CCC(=NNC(=S)NCCc2ccccc2)CC1` (stereo not given), for which the inhibition is -11.9% (inactive). To `O=C(/C=C/c1cccc([N+](=O)[O-])c1)N1CCN(Cc2ccccc2)CC1` belongs -5.48% (inactive); to `Cc1ccc(OCCNC(=O)CCNS(=O)(=O)c2ccc(Br)cc2)cc1`, -13% (inactive); to `Cc1cc(OCCOc2cccc3cccnc23)c(C)cc1Cl`, 4.27% (inactive). Turning to `Cc1ccc(OCC(=O)N2CCN(S(=O)(=O)c3ccc(Cl)s3)CC2)cc1C`, the inhibition is 0.1% (inactive).

Consider `N#Cc1ccc(C2=CC(=O)C[C@H](c3ccc(Cl)cc3)C2)cc1`, for which the inhibition is 9% (inactive). In the case of `Cc1cc(OCC(=O)N2CCN(c3ncccn3)CC2)ccc1Cl`, the inhibition is 2.13% (inactive). Regarding `O=C(NNC(=O)c1ccc2ccccc2c1)c1ccc(Cl)cc1`, the inhibition was 7.62% (inactive). As to `COc1ccc(C(c2nnnn2C2CCCC2)N2CCN(C/C=C/c3ccccc3)CC2)cc1` (stereo not given), the inhibition is -12.2% (inactive).

Consider `COc1cccc(-c2cc(C(=O)N3CCN(c4ccccc4OC)CC3)no2)c1`, for which the inhibition is 5.78% (inactive). `COc1ccc(Nc2cc(Sc3ccc(OC)cc3)ncn2)cc1`: the inhibition is 8.03% (inactive). On to `COc1ccc(-c2cc(C3CCN(c4ncccc4[N+](=O)[O-])CC3)[nH]n2)cc1`, for which the inhibition is 12% (inactive). As to `N#Cc1ccc(C(c2nnnn2CCc2ccccc2)N2CCCCCC2)cc1` (stereo not given), the inhibition was 7.67% (inactive). Consider `O=C(CCc1ccccc1)NNC(=O)COc1ccc(Cl)cc1`, for which the inhibition was 4.21% (inactive).

As to `COc1ccc(-c2cc(NC=O)c3ncc(-c4cccc(C(=O)N(C)C)c4)n3c2)c(OC)c1`, the inhibition is -10.8% (inactive). For the compound `N#CC(=C1CCCC1)c1nc(-c2ccc(Cl)cc2)cs1`, the inhibition was -15.6% (inactive). Turning to `O=C(COc1ccc(Cl)cc1)N1CCN(c2cccc(C(F)(F)F)c2)CC1`, the inhibition was 4.01% (inactive). To `CN1CCc2ccccc2C1Cc1ccccc1NC(=O)c1sc2ccccc2c1Cl` (stereo not given) belongs -9.49% (inactive); to `Cc1cccc(OCC(O)CN2CCN(S(=O)(=O)c3ccc(C)cc3C)CC2)c1` (stereo not given), -7.67% (inactive). With `Fc1ccc(N2CCN(Cc3cnc(Oc4ccc(Br)cc4)s3)CC2)cc1`, the inhibition is 3.88% (inactive). `O=C(Nc1ccc(S(=O)(=O)N2CCCCC2)cc1)C1CC(=O)N(c2ccc(F)cc2)C1` (stereo not given): the inhibition is 10.2% (inactive).

For the compound `O=C(COc1ccc2ccccc2c1)N1CCN(C(=O)c2cccs2)CC1`, the inhibition was 6.4% (inactive).

As for `COc1ccccc1N1CCN(C(=O)c2cc(-c3ccc(Br)cc3)on2)CC1`, the inhibition is 9.03% (inactive).

In the case of `FC(F)(F)Oc1ccccc1C(c1nnnn1C1CCCCC1)N1CCN(C/C=C/c2ccccc2)CC1` (stereo not given), the inhibition is 3.49% (inactive). On to `Cc1cccc(-n2c(O)c(C=Nc3ccccc3N)c(=O)[nH]c2=O)c1`, for which the inhibition is 1.72% (inactive). Regarding `O=C(C(c1ccccc1)c1ccccc1)N1CCN(CC(O)COc2ccccc2)CC1` (stereo not given), the inhibition was -10% (inactive). On to `Cc1ccc(S(=O)(=O)N2CCN(C(=O)CSc3cc(C)ccc3C)CC2)c(C)c1`, for which the inhibition is 2.31% (inactive). To `CCC1Nc2ncnc(N3CCN(c4ccccc4)CC3)c2N(Cc2ccc(Cl)cc2)C1=O` (stereo not given) belongs 69% (active); to `O=C(COc1ccc2c(c1)CCC2)N1CCN(c2ccc(F)cc2)CC1`, -10.9% (inactive). Turning to `O=C(CSc1ccccc1)Nc1cc(Cl)ccc1Oc1ccccc1`, the inhibition was -9.14% (inactive). Then `CCN(CC(=O)NCc1cccs1)C(=O)/C=C/c1ccc(C)cc1`, with 1.05% (inactive); and `CCC(C)(C)NC(=O)c1cc([N+](=O)[O-])ccc1N1CCCCC1`, with -7.53% (inactive).

For the compound `Cc1ccc(SCC(=O)N2CCN(c3ccc(F)cc3)CC2)cc1`, the inhibition was 1.65% (inactive). To `Cc1cs/c(=N\N=C\c2ccc(O)cc2)n1Cc1ccco1` belongs 10% (inactive); to `COc1ccc(/C=C/C(=O)c2ccc(OC)cc2O)cc1`, -7.89% (inactive). In the case of `CCN1CCN(C(=O)CSc2ccc(C)cc2)CC1`, the inhibition is -12.6% (inactive). Take `Cc1ccc(CSCCNC(=O)CN(c2ccc(F)cc2)S(C)(=O)=O)cc1`: the inhibition was 3.75% (inactive).

For `CCOC(=O)C1CCN(C(=O)COc2cc(C)c(Br)c(C)c2)CC1`, the inhibition was 2.96% (inactive).

As to `CCOc1ccc(CCN2C(=S)N([C@@H](CC(C)C)CN3CCC[C@@H]3CN3C(=S)NC[C@@H]3Cc3ccc(O)cc3)C[C@@H]2Cc2ccc(O)cc2)cc1`, the inhibition was -18.9% (inactive).

Turning to `CCOC(=O)N1CCN(C(=O)CSc2ccc(Cl)cc2)CC1`, the inhibition was 5.7% (inactive). Regarding `CC(=O)/C(=N\Nc1ccc(Cl)cc1Cl)Sc1cccc2cccnc12`, the inhibition is -5.07% (inactive).

Turning to `Cc1ccc(N2CC(C(=O)Nc3ccc(S(=O)(=O)N4CCCC4)cc3)CC2=O)cc1C` (stereo not given), the inhibition was 2.23% (inactive). In the case of `Cc1nc2ccc(C(=O)N3CCN(c4ccccc4)CC3)cc2s1`, the inhibition was -10.1% (inactive). For the compound `CCOc1ccc(C(C)=O)cc1COC(=O)c1cnc(Cl)c(Cl)c1`, the inhibition was -6.96% (inactive). Then `CCCCN=C1C([N+](=O)[O-])=CC=C2C1=NC1(CCCCC1)N2O`, with -14.2% (inactive); and `CC(C)N(Cc1ccccc1)C(=S)Nc1ccc(OC(F)F)cc1`, with 7.71% (inactive).
